From PubChem BioAssay AID504333 (National Center for Advancing Translational Sciences (NCATS), 2011)
In all, about 360,000 compounds went through this assay and about 16,000 (4.4%) were called active. Inconclusive results (about 9%) are left out. Shown is part of a subset that was picked to be rich in actives. Unmarked numbers belong to inactive results. Calls follow the shape of the dose curve; as a rule, active = well fitted inhibition curve with a large enough effect; inconclusive = small, poorly fitted or top-dose-only effect; inactive = no such curve, though single readings can be large or run the other way.

target: Bromodomain adjacent to zinc finger domain protein 2B (Homo sapiens) (UniProt Q9UIF8); assay: qHTS Assay for Inhibitors of BAZ2B; settings: AlphaScreen BAZ2B-H3K14Ac peptide displacement; series mostly up to 114 µM; activity change, negative = inhibition: at the top concentration; also: nearly all actives have a fitted effect of over 60% in size
Sequence (Q9UIF8 whole entry, looked up, the tested form may be a part): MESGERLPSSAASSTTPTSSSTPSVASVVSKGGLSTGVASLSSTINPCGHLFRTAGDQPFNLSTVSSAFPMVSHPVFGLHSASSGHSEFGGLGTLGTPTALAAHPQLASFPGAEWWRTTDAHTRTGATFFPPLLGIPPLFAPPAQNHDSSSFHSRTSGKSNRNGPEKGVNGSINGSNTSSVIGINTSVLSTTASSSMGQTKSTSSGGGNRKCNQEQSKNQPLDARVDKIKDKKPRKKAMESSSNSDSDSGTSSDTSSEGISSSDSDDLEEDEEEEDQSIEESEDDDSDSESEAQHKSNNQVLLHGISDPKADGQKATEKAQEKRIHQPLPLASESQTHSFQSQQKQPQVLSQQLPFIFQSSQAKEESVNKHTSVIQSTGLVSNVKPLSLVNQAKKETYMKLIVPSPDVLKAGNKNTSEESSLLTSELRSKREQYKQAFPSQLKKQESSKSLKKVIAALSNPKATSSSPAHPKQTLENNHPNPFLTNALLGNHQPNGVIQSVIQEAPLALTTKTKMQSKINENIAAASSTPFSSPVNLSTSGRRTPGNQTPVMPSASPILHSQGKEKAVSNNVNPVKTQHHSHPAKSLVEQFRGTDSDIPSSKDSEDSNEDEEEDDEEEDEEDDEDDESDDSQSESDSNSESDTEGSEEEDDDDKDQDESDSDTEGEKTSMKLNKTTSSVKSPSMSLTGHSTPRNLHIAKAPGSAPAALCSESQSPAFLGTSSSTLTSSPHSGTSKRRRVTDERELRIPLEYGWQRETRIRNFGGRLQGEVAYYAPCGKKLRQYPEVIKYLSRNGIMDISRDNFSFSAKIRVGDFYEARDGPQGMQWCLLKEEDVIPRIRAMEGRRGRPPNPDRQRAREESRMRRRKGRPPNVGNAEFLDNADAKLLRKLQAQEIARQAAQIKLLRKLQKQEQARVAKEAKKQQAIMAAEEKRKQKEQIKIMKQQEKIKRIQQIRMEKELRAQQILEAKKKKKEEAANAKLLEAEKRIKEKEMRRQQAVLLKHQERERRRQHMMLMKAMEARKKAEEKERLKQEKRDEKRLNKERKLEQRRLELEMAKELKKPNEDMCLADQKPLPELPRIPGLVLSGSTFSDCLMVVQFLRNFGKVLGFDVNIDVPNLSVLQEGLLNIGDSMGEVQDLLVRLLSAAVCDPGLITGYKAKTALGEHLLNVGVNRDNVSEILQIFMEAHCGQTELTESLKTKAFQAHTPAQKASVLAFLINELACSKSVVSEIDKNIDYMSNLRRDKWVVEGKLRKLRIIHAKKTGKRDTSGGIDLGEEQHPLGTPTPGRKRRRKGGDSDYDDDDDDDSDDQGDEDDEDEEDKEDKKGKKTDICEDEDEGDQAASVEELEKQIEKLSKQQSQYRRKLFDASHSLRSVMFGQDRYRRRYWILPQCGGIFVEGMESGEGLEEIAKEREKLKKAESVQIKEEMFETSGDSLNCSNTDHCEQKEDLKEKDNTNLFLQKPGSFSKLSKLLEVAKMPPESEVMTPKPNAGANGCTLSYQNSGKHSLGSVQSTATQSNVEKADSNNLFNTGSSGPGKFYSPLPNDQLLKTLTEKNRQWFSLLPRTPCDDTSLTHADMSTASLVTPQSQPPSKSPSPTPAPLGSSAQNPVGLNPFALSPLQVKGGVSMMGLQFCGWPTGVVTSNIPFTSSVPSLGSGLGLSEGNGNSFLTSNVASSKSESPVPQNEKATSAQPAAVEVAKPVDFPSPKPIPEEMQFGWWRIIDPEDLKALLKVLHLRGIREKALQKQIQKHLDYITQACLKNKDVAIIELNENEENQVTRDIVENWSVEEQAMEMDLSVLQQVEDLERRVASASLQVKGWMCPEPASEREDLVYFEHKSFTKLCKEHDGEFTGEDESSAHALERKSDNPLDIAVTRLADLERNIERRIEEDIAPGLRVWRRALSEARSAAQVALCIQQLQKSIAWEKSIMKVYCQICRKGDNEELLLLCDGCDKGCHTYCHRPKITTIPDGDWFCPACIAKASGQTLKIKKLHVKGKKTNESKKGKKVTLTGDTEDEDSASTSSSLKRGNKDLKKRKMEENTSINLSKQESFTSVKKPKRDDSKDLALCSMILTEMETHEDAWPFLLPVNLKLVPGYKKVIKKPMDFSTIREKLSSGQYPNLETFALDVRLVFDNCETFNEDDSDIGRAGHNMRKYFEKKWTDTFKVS
Outline: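 BAZ2B (50 nM) with biotin-H3(5-23)K14Ac peptide (50 nM) in PBS pH 7.4, 0.01% Tween-20, preformed 30 min, then compound 30 min at room temperature; top concentration 110uM. AlphaScreen streptavidin donor/nickel chelate acceptor beads (10 ug/mL final), 20 min dark, signal read.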
% is scaled to controls: 0 for no effect and ±100 for the full control effect; potency is read from the fitted curve at half-maximal effect.

SMILES | activity change, negative = inhibition | Potency
Cc1nc(NC(=O)c2cccc(Cl)c2)sc1-c1csc(Nc2cccc(Cl)c2)n1 | -13.5% | –
CCc1cccc(NC(=O)CN(c2ccc(C)c(C)c2)S(=O)(=O)c2ccsc2C(=O)OC)c1 | -6.76% | –
COc1ccc(-c2nc3c(c(SCC(=O)Nc4ccc(C(=O)O)cc4)n2)Cc2ccccc2O3)cc1 | – | 8.91 µM (active)
COc1ccc(C(=O)Nc2cccc(C(=O)OCc3cc(=O)n4c5c(sc4n3)CCCC5)c2)cc1 | -3.18% | –
COc1cc(OC)cc(C(=O)Nc2c(C(=O)Nc3ccc(F)cc3)oc3ccccc23)c1 | -0.325% | –
O=C(N/N=C/c1ccccn1)c1cccnc1 | – | 28.2 µM (active)
COc1ccccc1NC(=O)c1oc2ccccc2c1NC(=O)C(C)C | 0.844% | –
CCCn1c(NCc2ccccc2F)nc2ccccc21 | -5.42% | –
COc1cc(OC)cc(C(=O)NC(=S)N2CCN(c3ccc(C(F)(F)F)cc3[N+](=O)[O-])CC2)c1 | 62.3% | –
Cc1nc2c(c(=O)n1Cc1ccco1)c1nc3ccccc3nc1n2Cc1ccccc1 | – | 56.2 µM (active)
CCOc1ccc(CCNC(=O)CN(c2ccc(C)cc2)S(=O)(=O)N(C)C)cc1OCC | 1.55% | –
Cc1ccc(CNC(=O)CCc2c(C)nc3c(c(C)nn3-c3ccccc3)c2C)cc1 | -0.737% | –
COc1ccc(-n2c(SCC(=O)Nc3ccc(Cl)c(C)c3)nc3n[nH]c(C)c3c2=N)cc1 | -4.47% | –
OCCN1CCN(C(=S)c2ccc(-c3ccccc3)cc2)CC1 | -7.79% | –
COc1ccc(-n2cc(-c3ccccc3)c3c(=S)nc[nH]c32)cc1 | – | 79.4 µM (active)
COc1ccccc1N1CCN(Cc2cc(OC)c3c(c2)OCO3)CC1 | -11% | –
CC(C)CNC(=O)C(=O)Nc1ccc(N(C)C)cc1 | 2.15% | –
COc1cc(/C=N/NC(=O)c2ccc(N3CCCC3=O)cc2)ccc1O | -3.64% | –
COc1cccc(NC(=O)C(=O)NCC(c2ccc3c(c2)OCO3)N2CCN(C)CC2)c1 (centres undefined) | 3.37% | –
COc1ccccc1N1CCN(c2ncnc3onc(-c4ccc(F)cc4)c23)CC1 | 3.92% [at 57.1 µM] | –
Cc1cc(N2C(=O)C(O)=C(C(=O)c3ccc(C)o3)C2c2ccc(OCc3ccccc3)cc2)no1 (centres undefined) | -26.4% | –
COc1cccc(NC(=S)NCc2ccccn2)c1 | -30.1% | –
Clc1ccc(N/N=C/c2cccs2)nn1 | – | 50.1 µM (active)
O=C(O)c1ccc(-n2nc(-c3ccccc3)c3ccccc3c2=O)cc1 | 2.92% | –
O=C(Nc1ccc2nc(SCC(=O)N3CCCc4ccccc43)sc2c1)c1ccc(F)cc1 | -4.11% | –
COC(=O)Cc1ccc(NC(=S)NCc2ccco2)cc1 | -33% | –
Cc1cccc(C2CC(=O)Oc3c2c(=O)n(C)c2ccccc32)c1 (centres undefined) | -12.8% | –
COc1ccc(OC)c(CNC(=O)CN2C(=O)CCn3nc(-c4cn(C)c5ccccc45)cc32)c1 | -33.4% | –
O=C(O)C(c1ccccc1)N1C(=O)/C(=C\c2ccc(-c3cccc(Cl)c3)o2)SC1=S (centres undefined) | – | 22.4 µM (active)
